Assay results published in PubChem BioAssay (NCATS).
Records with an inconclusive call do not appear. Active and inactive are the calls of the source. Calls come from the whole dose curve; as a rule, active = well fitted curve in the direction sought with a large enough effect; inconclusive = small, poorly fitted or top-dose-only effect, or another doubt; inactive = no such curve, though single readings can be large; an effect the other way counts as inactive or inconclusive.

Key:
[1] = test system: CRL-7250; assay: Cytotoxic Profiling of Annotated Libraries Using Quantitative High-Throughput Screening (AID 1296008); details: Five cell lines viability, CellTiter-Glo ATP luminescence, 48-72 h; max response: active compounds read low; note: nearly all actives have a fitted effect of over 60% in size; note: potency is the fitted concentration of half-maximal effect; for max response: % is set by controls: 0 for no effect and ±100 for the full control effect
Method in brief: (§1)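 Compounds were pin-transferred onto cells and incubated 48 or 72 hr at 37 degree Celsius, 95% humidity. CellTiter-Glo was added, plates sat 10 min at room temperature, then ATP-coupled luminescence was imaged as the viability read-out.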

[2] = test system: HEK293; assay: as above; details: Five cell lines viability, CellTiter-Glo ATP luminescence, 48-72 h; max response: active compounds read low
Method in brief: as §1

[3] = test system: C33A; assay: Primary qHTS to identify gynecologic anti-cancer compounds using libraries of approved drugs and bioactive compounds (AID 1345084); details: Gynecologic cancer cell panel viability, ATPlite luminescence, 48 h; series mostly up to 57.5 µM; note: nearly all actives have a fitted effect of over 55% in size; note: potency is the fitted concentration of half-maximal effect; for activity change, negative = cytotoxicity: % is set by controls: 0 for no effect and ±100 for the full control effect
Method in brief: (§2)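 Cell viability after 48 h drug treatment, ATPlite luminescence readout; five doses.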

[4] = test system: CASKI; assay: as above; details: Gynecologic cancer cell panel viability, ATPlite luminescence, 48 h; series mostly up to 57.5 µM
Method in brief: as §2

[5] = test system: Hek293T; assay: as above; details: Gynecologic cancer cell panel viability, ATPlite luminescence, 48 h, control line for the selectivity index; series mostly up to 57.5 µM
Method in brief: as §2

[6] = test system: JEG-3; assay: as above; details: Gynecologic cancer cell panel viability, ATPlite luminescence, 48 h; series mostly up to 57.5 µM
Method in brief: as §2

[7] = test system: SKOV3; assay: as above; details: Gynecologic cancer cell panel viability, ATPlite luminescence, 48 h; series mostly up to 57.5 µM
Method in brief: as §2

[8] = test system: HeLa; assay: as above; details: Gynecologic cancer cell panel viability, ATPlite luminescence, 48 h; series mostly up to 57.5 µM
Method in brief: as §2

[9] = test system: HaCat; assay: Cytotoxic Profiling of Annotated Libraries Using Quantitative High-Throughput Screening (AID 1296008); details: Five cell lines viability, CellTiter-Glo ATP luminescence, 48-72 h; max response: active compounds read low; note: nearly all actives have a fitted effect of over 60% in size; note: potency is the fitted concentration of half-maximal effect; for max response: % is set by controls: 0 for no effect and ±100 for the full control effect
Method in brief: as §1

[10] = test system: KB-3-1; assay: as above; details: Five cell lines viability, CellTiter-Glo ATP luminescence, 48-72 h; max response: active compounds read low
Method in brief: as §1

[11] = test system: NIH3T3; assay: as above; details: Five cell lines viability, CellTiter-Glo ATP luminescence, 48-72 h; max response: active compounds read low
Method in brief: as §1

[12] = test system: HACAT; assay: qHTS assay to identify novel small-molecules to repurpose for Merkel cell carcinoma treatment (AID 1296009); details: MCC and control cell lines, CellTiter-Glo viability, 72 h; at 44.8 µM (top of the series) unless noted; note: nearly all actives have a fitted effect of over 60% in size
Method in brief: (§3)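 qHTS format: cells treated with library compounds in DMSO across 8 (NPC) or 11 (MIPE) concentrations. Readout after 72 hr at 37 degree celsius was CellTiter-Glo luminescence.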

[13] = test system: NIH3T3; assay: as above; details: MCC and control cell lines, CellTiter-Glo viability, 72 h; series mostly up to 44.8 µM
Method in brief: as §3

[14] = test system: CAOV3; assay: Primary qHTS to identify gynecologic anti-cancer compounds using libraries of approved drugs and bioactive compounds (AID 1345084); details: Gynecologic cancer cell panel viability, ATPlite luminescence, 48 h; series mostly up to 57.5 µM; note: nearly all actives have a fitted effect of over 55% in size; note: potency is the fitted concentration of half-maximal effect; for activity change, negative = cytotoxicity: % is set by controls: 0 for no effect and ±100 for the full control effect
Method in brief: as §2

[15] = test system: Es-2; assay: as above; details: Gynecologic cancer cell panel viability, ATPlite luminescence, 48 h; series mostly up to 57.5 µM
Method in brief: as §2

[16] = test system: OV90; assay: as above; details: Gynecologic cancer cell panel viability, ATPlite luminescence, 48 h; series mostly up to 57.5 µM
Method in brief: as §2

[17] = test system: PA-1; assay: as above; details: Gynecologic cancer cell panel viability, ATPlite luminescence, 48 h; series mostly up to 57.5 µM
Method in brief: as §2

CC(C)S(=O)(=O)Nc1ccc(F)c(C(=O)c2c[nH]c3ncc(-c4cccnc4)cc23)c1F
active: Potency [1] 18.4 µM | Potency [2] 14.6 µM | Potency [7] 25.1 µM
inactive: Potency [3] | Potency [4] | Potency [5] | Potency [6]

C=C1C(=O)O[C@@H]2[C@H]3C(C)=CC(=O)C3=C(C)CC[C@@H]12
inactive: Potency [8]
active: Potency [1] 7.31 µM | Potency [2] 2.06 µM

C=C1CCC2C(C)(C)CCCC2(C)C1CC/C(C)=C\CO (stereo unspecified)
inactive: max response [1] 3.55% | outcome [9] | max response [10] 1.75% | outcome [11] | outcome [12] | Potency [13] | Potency [3] | Potency [14] | Potency [4] | Potency [15] | Potency [8] | Potency [5] | Potency [6] | Potency [16] | Potency [17]

CCn1c2ccccc2c2cc(Nc3ccnc(NCCCN4CCOCC4)n3)ccc21
inactive: Potency [3] | Potency [4] | Potency [8]
active: Potency [1] 18.4 µM | Potency [2] 9.2 µM

C=C1C(=O)O[C@@H]2C(OC(=O)/C(C)=C\C)/C(C)=C\C(=O)/C=C(\C)C[C@H](O)[C@@H]12 (stereo partly specified)
active: Potency [1] 10.1 µM | Potency [2] 2.55 µM | Potency [11] 9.04 µM | Potency [5] 11.2 µM | Potency [17] 10 µM
inactive: Potency [8] | Potency [16] | Potency [7]

Cc1[nH]c2ccc(F)cc2c1-c1nc2c3cccnc3c3ncccc3c2[nH]1
active: Potency [1] 3.66 µM | Potency [2] 4.61 µM | Potency [11] 14.6 µM | Potency [14] 3.98 µM | Potency [15] 14.1 µM | Potency [16] 5.62 µM | Potency [17] 7.94 µM
inactive: Potency [8] | Potency [6]

CCn1c(=O)n([C@H]2CCCN(c3nccc(-c4cc5ccccc5o4)n3)C2)c2ccccc21
inactive: outcome [1] | outcome [9] | max response [10] -9.5% | outcome [11] | outcome [12] | Potency [13] | Potency [3] | Potency [14] | Potency [4] | Potency [15] | Potency [8] | Potency [5] | Potency [6] | Potency [16] | Potency [17]

C=C1C(=O)O[C@H]2C3=C(C)CCC[C@]3(C)C(=O)C[C@@H]12
active: Potency [1] 18.4 µM | Potency [2] 5.8 µM | Potency [11] 16.4 µM | Potency [14] 31.6 µM | Potency [15] 31.6 µM
inactive: Potency [8] | Potency [6]

CCCCNc1ncc(-c2ccc(CN3CCOCC3)cn2)c(NC2CCC(O)CC2)n1 (stereo unspecified)
inactive: max response [1] -14.5% | max response [2] -11.5% | Potency [3] | Potency [14] | Potency [4] | Potency [15] | Potency [5] | Potency [6] | Potency [16] | Potency [17]

Cc1cc(Nc2nc(-c3ccccc3)nc3ccccc23)n[nH]1
active: Potency [1] 5.17 µM | Potency [2] 7.31 µM | Potency [11] 9.2 µM | Potency [17] 10 µM
inactive: Potency [3] | Potency [15] | Potency [16]

C=CC(=O)Nc1cccc(Nc2nc(Nc3ccc(OCCOC)cc3)ncc2F)c1
active: Potency [1] 5.17 µM | Potency [2] 8.2 µM | Potency [11] 5.8 µM | Potency [8] 11.2 µM | Potency [17] 10 µM | Potency [7] 2.82 µM
inactive: Potency [6]

CN1CCN(C2CCN(C(=O)Nc3cc(Oc4ccc(NC(=O)C5(C(=O)Nc6ccc(F)cc6)CC5)c(F)c4)ccn3)CC2)CC1
active: Potency [1] 9.2 µM | Potency [2] 13 µM | Potency [11] 2.59 µM
inactive: Potency [3] | Potency [4] | Potency [8] | Potency [5]

CC(C)(O)c1ccc2c(c1)ncn2-c1cccc(-c2ccccc2C#N)c1
inactive: outcome [1] | outcome [9] | max response [10] -0.453% | outcome [11] | outcome [12] | Potency [13] | Potency [3] | Potency [14] | Potency [4] | Potency [15] | Potency [8] | Potency [5] | Potency [6] | Potency [16] | Potency [17]

C[C@@H]1O[C@@H](O[C@H]2[C@H](OC(=O)[C@]34CCC(C)(C)C[C@H]3C3=CCC5[C@@]6(C)C[C@H](O)[C@H](O[C@@H]7O[C@H](CO)[C@@H](O)[C@H](O)[C@H]7O)[C@](CO)(C(=O)O)C6CC[C@@]5(C)[C@]3(C)C[C@H]4O)OC[C@H](O)[C@@H]2O)[C@H](O)[C@H](O)[C@H]1O[C@@H]1OC[C@@H](O)[C@H](O[C@@H]2OC[C@](O)(CO)[C@H]2O)[C@H]1O (stereo partly specified)
active: Potency [1] 1.38 µM | Potency [2] 0.692 µM | Potency [15] 2.82 µM
inactive: activity change, negative = cytotoxicity [14] -2.46% [at 6.55 µM] | activity change, negative = cytotoxicity [4] -28.8% [at 6.55 µM] | activity change, negative = cytotoxicity [16] -28.6% [at 6.55 µM]

Cc1nc(C#Cc2ccnc(Cl)c2)c(C)n1-c1ccc(F)cc1
active: Potency [1] 18.4 µM | Potency [2] 7.31 µM
inactive: max response [11] -10.7% | Potency [14] | Potency [4] | Potency [15] | Potency [8] | Potency [6] | Potency [16] | Potency [17]

Nc1nc(NC2CC2)cc(-c2cccc(Cl)c2Cl)n1
active: Potency [2] 18.4 µM | Potency [8] 20 µM | Potency [17] 28.2 µM | Potency [7] 14.1 µM
inactive: max response [1] -27.4% | Potency [3] | Potency [16]

CC(C)=CCCC1(C)/C=C/C(OC(=O)C=C(C)C)C(C)(O)/C=C/C(=O)/C(CO)=C\C1 (stereo unspecified)
inactive: max response [1] -29.1%
active: Potency [2] 2.52 µM | Potency [5] 8.91 µM

C=C1C(=O)O[C@H]2/C=C(/C)[C@@H](OC(C)=O)C/C=C(\C)C[C@@H](OC(=O)/C(=C/C)COC(=O)/C(=C/C)CO)[C@@H]12
inactive: Potency [8] | Potency [16]
active: Potency [1] 8.93 µM | Potency [2] 3.17 µM | Potency [14] 8.91 µM

COC1CC(=O)C23C(=O)NC(Cc4c[nH]c5ccccc45)C2C(C)C2(C)OC2C3/C=C/CC(C)CC1O (stereo unspecified)
inactive: Potency [3] | Potency [14] | Potency [15] | Potency [5] | Potency [16]
active: Potency [1] 5.02 µM | Potency [2] 7.09 µM | Potency [7] 8.91 µM

C/C=C(\C)C(=O)OC1C=C(C)CC(OC(=O)c2ccc(O)cc2)C2C1(C)CCC2(O)C(C)C (stereo unspecified)
inactive: max response [1] 1.09% | outcome [9] | max response [10] 5.76% | outcome [11] | outcome [12] inactive [at 17.4 µM] | Potency [13] | Potency [3] | Potency [14] | Potency [4] | Potency [15] | Potency [8] | Potency [5] | Potency [6] | Potency [16] | Potency [17] | Potency [7]

CCCNCCc1ccc(NS(=O)(=O)c2ccc(OC(F)(F)F)cc2)cc1
inactive: max response [1] -2.99% | outcome [9] | max response [10] -2.39% | outcome [11] | outcome [12] | Potency [13] | Potency [3] | Potency [14] | Potency [4] | Potency [15] | Potency [8] | Potency [5] | Potency [6] | Potency [16] | Potency [17] | Potency [7]
